HepG2 viability – counter-screen for TGF-b inhibitors: cytotoxicity in HepG2 cells | HepG2 CAGA-GFP viability, ATP luminescence, 18 h | Potency, µM (titrated, usually from 46.1 µM), without a hit: at the highest dose activity change, negative = cytotoxicity, actives largely listed as cytotoxic | actives 0.76% (n = 410,000) | AID 588856
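CellTiter-Glo luminescence gave cytotoxicity after 18 hours at 37 degrees C. The cells were HepG2 CAGA-GFP in 1% FBS DMEM, stimulated with 500 pg/mL TGF-beta after compound addition. %Activity was normalised to no-cell wells (complete cell-killing) and DMSO (no toxicity), and curves were fitted and classified.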
KB-3-1 cytotox – kills parental KB-3-1 adenocarcinoma cells; Potency, µM (titrated, usually from 46.1 µM), actives largely listed as cytotoxic; actives 1.4% (n = 400,000); KB-3-1 viability, CellTiter-Glo ATP luminescence, 72 h; further: on the % scale 0 is the no-effect control and ±100 the full control effect; nearly all actives have a fitted effect of over 60% in size
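Multi-concentration cytotoxicity screen in KB-3-1 cells grown in DMEM lacking phenol red with 10% FBS. After 72 h at 37 °C with compound, ATP-dependent luminescence was recorded.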
ATXN viability – cell viability loss in ATXN counter-screen; S2 cells (HEK-293 line with an ATXN2-luciferase reporter) viability, CellTiter-Fluor protease fluorescence, 24 h; Potency, µM (top dose mostly 56.7 µM), actives largely listed as cytotoxic; actives 0.49% (n = 400,000); AID 651635; further: nearly all actives have a fitted effect of over 40% in size
KB-V1 cytotox – KB-V1 MDR subline cytotoxicity. KB-V1 MDR cells viability, CellTiter-Glo, 72 h. Potency, µM (highest dose often 46.1 µM), actives largely listed as cytotoxic. actives 3.4% (n = 400,000). AID 1347076; further: on the % scale 0 is the no-effect control and ±100 the full control effect; nearly all actives have a fitted effect of over 60% in size
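KB-V1 MDR subline cells in DMEM (phenol-red free, 10% FBS) exposed to compounds in qHTS concentration series for 72 h at 37 degrees C. Viability read by CellTiter-Glo luminescence; concentration-effect curves fitted after normalization and correction.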
ATXN2 expr inh – inhibitors of ATXN2 expression; actives 0.72% (n = 360,000); Potency, µM (top dose mostly 57 µM), for the others: at the highest dose activity change, negative = inhibition, actives largely listed as inhibitors; AID 1745845; HEK-293 ATXN2-luciferase reporter, luminescence, 24 h; further: on the % scale 0 is the no-effect control and ±100 the full control effect; nearly all actives have a fitted effect of over 55% in size
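qHTS (up to 57 uM final) was run with 24 h compound exposure of reporter cells at 37 °C. Each well was multiplexed: SteadyGlo luminescence measured ATXN2-luciferase expression after a fluorogenic Gly-Phe-AFC viability readout (25 uM final).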
TGFb inhibitor – blocks TGF-b signaling | Potency, µM (titrated, usually from 46.1 µM), for inactives: at the top dose activity, negative = inhibition, hits mostly inhibitors | actives 1.2% (n = 410,000) | AID 588855 | HepG2 CAGA-GFP TGF-b/SMAD3 reporter, GFP fluorescence, 18 h; TGF-beta stimulated, 500 pg/mL final; further: on the % scale 0 is the no-effect control and ±100 the full control effect; nearly all actives have a fitted effect of over 65% in size
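HEPG2 CAGA-GFP, 1000 cells/well; 2 h settle, 37 C; cpd via pin tool; TGF-b 500 pg/mL final; 18 h, 37 C; GFP imaging ex488/em500-530; %Activity normalised to -TGF-b and +DMSO controls; CRC fit, curve class.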
The depositor's hits bear a star; i = inactive; ? = inconclusive; · = not tested or not shown. The list is not random: actives were taken first. Their share in the collection is about 5.9%. The call rests on the fitted dose curve; in most records, active means well fitted curve in the direction sought with a large enough effect; inconclusive means small, poorly fitted or top-dose-only effect, or another doubt; inactive means no such curve, though single readings can be large; an effect the other way counts as inactive or inconclusive. Potency means the concentration at half of the fitted maximal effect.

SMILES | HepG2 viability | KB-3-1 cytotox | ATXN viability | KB-V1 cytotox | ATXN2 expr inh | TGFb inhibitor
Cc1cc(C)c2c(=N)c3ccccc3n(CCCCCCCCn3c4ccccc4c(=N)c4c(C)cc(C)nc43)c2n1 | -94% | ? | ? | i | 28µM* | ?
O=C1[C@H](Cc2ccccc2)NCC=CC[C@H](c2ccc(Cl)cc2)N1Cc1ccc(Cl)cc1 | -60% | ? | 32µM* | ? | ? | ?
CN(C)c1cc[n+](CC[n+]2ccc(N(C)C)cc2)cc1 | 9% | i | i | i | 8% | -2%
Nc1c(C(=O)Nc2cccc(C(=O)O)c2)sc2nc3c(cc12)CCCC3 | 8% | i | i | i | 4µM* | 2%
Cc1ccc(S(=O)(=O)Nc2cccnc2)cc1 | 2% | i | i | i | 5% | -2%
CCc1ccccc1NC(=O)Cn1c(=O)ccc2cc(S(=O)(=O)N3CCC(C)CC3)ccc21 | -30% | i | i | i | 10% | ?
O=C(N/N=C/c1cc([N+](=O)[O-])ccc1O)c1cccc(N2CCCC2=O)c1 | -16% | ? | ? | i | 18µM* | 4%
CC1CCCN(S(=O)(=O)c2ccc(C(=O)Nc3nnc(-c4ccccc4Cl)o3)cc2)C1 (stereo not given) | -51% | 7.3µM* | i | ? | ? | -6%
O=C(CNC(c1ccccc1)c1ccccc1)Nc1ccccc1-c1ccccc1 | 9% | ? | i | 15µM* | ? | -28%
CN(C(=O)CCl)C1CCCc2ccccc21 (stereo not given) | -90% | 5.8µM* | ? | ? | ? | ?
COC(=O)C1=C(c2ccccc2)c2ccccc2S(=O)(=O)N1CC(=O)Nc1ccc(OC)cc1OC | -1% | i | i | i | -5% | -14%
Cc1cccc(C)c1N(CCCc1cccnc1)C(=O)C(C)N (stereo not given) | · | · | i | · | · | ·
C/C(=N\NC(=O)c1ccc(N/N=C(\C)c2ccc(O)cc2)cc1)c1ccc(O)cc1 | 11µM* | i | ? | i | · | 13µM*
COc1cccc(-c2nc(CS(=O)(=O)CC(=O)NCCc3ccccc3)c(C)o2)c1 | 5% | i | i | i | 6% | -1%
COCCn1c(SCC(=O)Nc2cc(C(C)(C)C)nn2-c2ccccc2)nnc1-c1ccncc1 | 5% | i | i | 16µM* | 5% | 1%
Cc1cc(C(=O)CSc2nnnn2-c2ccccc2)c(C)n1-c1ccc2c(c1)OCO2 | -19% | ? | i | 7.3µM* | -7% | ?
COc1ccc(-n2ncc3c(N4CCN(c5cccc(C)c5)C(C)C4)ncnc32)cc1 (stereo not given) | -1% | 21µM* | ? | ? | ? | ?
COc1cc(-c2cnc3c(NC=O)cc(-c4cccnc4)cn23)cc(OC)c1OC | -20% | 10µM* | i | 13µM* | -16% | 34%
CCN(CC)CCCNC(=O)c1sc2nc(-c3ccc(F)cc3)cn2c1C | -20% | i | ? | 16µM* | 3% | 38%
O=C(c1cc2sccc2n1Cc1ccccc1)N1CCc2ccccc21 | -3% | i | i | 10µM* | 5% | 21%
COc1ccc(CNCC(O)(c2ccc(F)cc2)c2ccc(F)cc2)cc1OC | -41% | ? | i | i | -26% | ?
O=C(OCC(=O)N1CCc2ccccc21)c1c2c(nc3ccccc13)CCCCC2 | 7% | ? | ? | 4.6µM* | ? | 1%
Cc1ccccc1C1(CC(=O)N2CCCCC2c2cccnc2)CC(=O)N(C2CCCC2)C1=O (stereo not given) | · | · | i | · | · | ·
Cn1c(=O)cc(OCCCC(=O)NC2CCCC2)c2ccccc21 | -19% | i | i | 15µM* | 110% | 15%
O=C(NC(c1ccc(F)cc1)c1ccc2ccccc2n1)C1CCN(Cc2ccc(Oc3ccccc3)cc2)CC1 (stereo not given) | -3% | ? | i | i | -32% | ?
SMILES | HepG2 viability | KB-3-1 cytotox | ATXN viability | KB-V1 cytotox | ATXN2 expr inh | TGFb inhibitor
Cc1ccc(NC(=O)COc2ccc(/C=N/NC(=O)CSCc3ccccc3)cc2)cc1 | -27% | i | i | i | 0% | -1%
Cc1cc(C)c(S(=O)(=O)N2CCN(C(=O)c3ccc(-n4nc(C)c(Cl)c4C)cc3)CC2)c(C)c1 | -7% | ? | i | i | -27% | ?
COc1ccc(CCNc2nnc(Sc3nnnn3-c3ccccc3)s2)cc1OC | -19% | 4.1µM* | ? | 15µM* | -28% | -17%
Cc1cc2c(cc1NC(=O)c1ccccc1Cl)n(C)c(=O)c(=O)n2C | -6% | i | i | i | 2% | -36%
Cc1nn(CC(=O)NCc2ccccc2Cl)c(=O)c2nn(-c3ccccc3)c(C)c12 | 7% | i | i | i | 13% | 0%
O=S(=O)(NCc1c(Cl)cccc1Oc1ccccc1)c1ccc(F)cc1 | -45% | 16µM* | i | i | · | 11µM*
Cc1ccc(NC(=O)c2ccc(NCCN)c([N+](=O)[O-])c2)cc1Cl | 18µM* | i | i | ? | 8% | ?
COc1cccc(C(=O)N(Cc2cc3cc4c(cc3nc2N(C)C)OCO4)CC2CCCO2)c1 (stereo not given) | · | · | i | · | · | ·
CC1=NN(C(=O)Cc2ccc([N+](=O)[O-])cc2)C(O)(C(F)(F)C(F)(F)F)C1 (stereo not given) | -70% | i | ? | ? | · | 11µM*
O=C(NCCCc1ccccc1)c1cnc2n(c1=O)CCS2 | -2% | i | i | 15µM* | 60% | -5%
COc1ccc(CCNC(=O)Cn2cc(S(=O)(=O)Cc3ccc(F)cc3)c3ccccc32)cc1OC | 1% | i | · | i | · | 0%
CN(c1ccccc1)c1cc(Br)nc(Br)c1 | 6% | ? | i | 21µM* | -2% | 16%
O=C(CN1C(=O)c2ccccc2S1(=O)=O)c1ccc(F)cc1 | 3% | i | i | i | · | 3%

High-throughput results from PubChem.
